aSyn 5UTR act: Activators working through SNCA 5'UTR binding (MLPCN). alpha-synuclein 5'UTR reporter, activators screen. activity score, % (tested at 7.5 µM), hits read low. hit rate 7.1% among 300,000. AID 1814; in the data active = activity score below about -60%
The depositor's hits bear a star. These entries were drawn from the full list.

SMILES	aSyn 5UTR act
CC1(C)Cc2c(sc3nc(-c4cccs4)n(N)c(=O)c23)CO1	-115.9*
COc1ccc(-c2noc(CCCC(=O)O)n2)cc1	89.0
Cc1ccnc2nc(C(=O)Nc3ccc(N4CCOCC4)cc3)nn12	-73.0*
CC1CCCN(c2ncnc3c2cnn3-c2ccccc2)C1 (centres undefined)	60.7
Oc1ccccc1OCc1nc2ccccc2s1	-113.4*
CCN(CC)c1ccc(/C=N/NC(=O)c2ccc(Br)o2)cc1	-160.3*
CC(C)Cc1ccc(/C=C/C(=O)N2CCOCC2)cc1	-161.5*
O=C(NCc1ccccn1)Nc1ccc(Br)cc1Cl	-72.3*
CN(C)c1ccc(C(=O)OCC(=O)N2CCCCCC2)cc1	-64.8*
Cc1ccc(O)c(N=CC2=C(O)c3ccccc3C2=O)c1	-156.2*
Cc1ccc(C(=O)NNC(=O)c2ccco2)cc1	-69.2*
O=C(Nc1ccc2nc(-c3ccco3)[nH]c2c1)c1ccco1	-117.5*
Fc1ccc(-c2csc(N3CCC(c4ccccc4)C3)n2)cc1 (centres undefined)	-198.6*
CCc1ccc(C(O)(CC(C)C)C(CN2CCOCC2)c2ccccc2)cc1 (centres undefined)	56.5
CCCn1cnc2cc(NCc3ccccn3)ccc21	-71.1*
c1ccc2c(c1)CCN(c1ncnc3c1[nH]c1ccccc13)C2	-102.0*
Cc1cc(-c2nc3ncccc3o2)ccc1NC(=O)CC(C)C	-74.7*
O=C(CCCN1C(=O)/C(=C/c2ccccc2Cl)SC1=S)NNC(=O)c1ccc(Cl)cc1	64.7
O=C(CSCc1ccccc1)Nc1ccc(Cl)cn1	-134.1*
COc1cccc(NCc2cc(=O)oc3cc(-c4ccccc4)c(O)cc23)c1	-128.3*
O=C(Nc1nnc(-c2ccco2)s1)C1CCCCC1	-95.3*
Cn1c(C(=O)Nc2ccc3c(c2)OCCO3)cc2sccc21	-86.6*
CC(C)c1ccc(NC(=O)CSc2ncccc2C(=O)Oc2cccc([N+](=O)[O-])c2)cc1	-115.0*
O=c1c2c3c(sc2nc2n1CCCCC2)C(O)CCC3 (centres undefined)	-85.0*
Cc1[nH]c2ccccc2c1C(=O)/C=C\c1ccccc1Cl	-313.7*
SMILES	aSyn 5UTR act
O=C(Nc1cccc(F)c1)NC1CCCCC1	-156.3*
Cc1ccc(CN2C3CCCC2CC(NC(=O)c2ccc(C)cc2)C3)cc1 (centres undefined)	-163.5*
O=C(Nc1ccc(Br)cn1)c1cccc(-c2cc3ccccc3oc2=O)c1	-112.3*
COc1ccc2nc(NCc3cccnc3)sc2c1	-74.6*
COc1ccccc1CN=c1c([N+](=O)[O-])nn(-c2ccc3c(c2)OCCO3)n1O	-131.9*
COc1ccc2nc(NNC(=O)c3cc(=O)c4ccccc4o3)sc2c1	-88.3*
COc1ccc2nc(NC(=O)C34CC5CC(CC(NC(C)=O)(C5)C3)C4)sc2c1	-94.4*
Nn1c(CSc2ccccn2)nc2ccccc2c1=O	-123.0*
O=C(c1ccc(Cl)s1)N1CCc2ccccc21	-195.2*
CC(=O)c1sc(-c2ccc(Cl)cc2)nc1C	-100.9*
O=C(/C=C/c1ccco1)NC(=S)Nc1ccccn1	-127.5*
N#CCSc1nc(-c2ccccc2)cs1	-75.4*
COc1ccc(Nc2nnc(SCC3CCCO3)s2)cc1 (centres undefined)	-104.7*
Cn1nccc1C(=O)Nc1ccc(Cl)cc1	-62.7*
COc1cccc(/C=N/NC(=O)c2ccc(N3CCCC3=O)cc2)c1	-112.3*
COc1ccc2c(C)cc(SCC(=O)Nc3nsc(-c4ccc(C)cc4)n3)nc2c1	-81.5*
N/C(=N\OC(=O)COc1ccccc1)c1ccncc1	-82.3*
Cc1cc(C)c(C#N)c(SCC(=O)Nc2nonc2N)n1	-87.0*
Cc1ccc(NC(=O)CSc2nccn2Cc2ccco2)cc1	-85.5*
Cc1cc(C)n2nc(C(=O)Nc3nccs3)nc2n1	-111.5*
COc1ccc(-c2cc(C(=O)Nc3ccc(C)c(C)c3)no2)cc1	-123.6*
N#CC(C#N)=C(Nc1ccc(F)cc1)SCc1cccc(Br)c1	48.1
COc1cc(SC)ccc1C(=O)Nc1cccc(C)n1	-87.5*
Cc1csc(SCc2nnc(-c3ccccc3Br)o2)n1	-88.0*
Cc1nc(-c2ccccc2)sc1-c1ccnn1C	-110.6*
SMILES	aSyn 5UTR act
COc1cccc(-n2cnc3sc(-c4ccccc4)cc3c2=O)c1	-183.9*
O=C(Nc1cc(-c2nc3ccccc3s2)ccc1Cl)c1ccc2c(c1)OCO2	-70.4*
COc1ccc2nc(N3CCN(C(=O)C4COc5ccccc5O4)CC3)sc2c1 (centres undefined)	-125.3*
Fc1ccccc1-c1ccc(/C=N/Nc2nc3ccccc3[nH]2)o1	-216.8*
Cc1cc(C)c([N+](=O)[O-])cc1-c1ccc(/C=N/c2c(-c3ccco3)nc3ccccn23)o1	-91.9*
Cc1cccn2cc(-c3cccc(NC(=O)c4cccs4)c3)nc12	-73.2*
Cn1sc(NC(=O)c2cccc(Cl)c2)nc1=O	-118.2*
O=[N+]([O-])c1cccc(-c2noc(-c3cccs3)n2)c1	-147.1*
Fc1cccc2sc(Nc3nc4ccccc4s3)nc12	-308.8*

Assay outcomes from PubChem BioAssay.
